The results in this text go back to PubChem BioAssay.

Molecules are shown by their SMILES. Active and inactive are the calls of the source.

Assay [1] relates to PRMT1 (protein arginine N-methyltransferase 1). As to the kind of experiment: small molecules binding arginine methyltransferase PRMT1 – biochemical, small-molecule microarray, 635 nm fluorescence, primary screen (AID 1088).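 Note: binding of Prmt1 protein to compounds spotted on small-molecule microarray slides.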 Conditions: higher = more signal.
Assay [2] is described as follows: growth effects on S. cerevisiae YJM789 – YJM789 clinical isolate, OD600, 24 h, basal, primary screen (AID 1089).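 Note: growth of clinical yeast isolate S. cerevisiae YJM 789 seeded 1000 cells per well; test concentration not given here.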 The note with it: higher = more signal, called active from +8 up or from −8 down.
A short description of assay [3]: S. pombe growth modifiers, basal conditions – strain 972, OD600, 24 h, no modulator, primary screen (AID 1090).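 Note: basal condition with compound alone and no growth modifier present; test concentration not given here.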 Conditions: S. pombe 972 growth, higher = more signal, called active from +8 up or from −8 down.
Assay [4] can be described thus: budding yeast growth modifiers under rapamycin – strain BY4716, OD600, 96 h, primary screen (AID 1091). Note: test concentration not given here. The note with it: S. cerevisiae BY4716 + rapamycin, higher = more signal, called active from +8 up or from −8 down.
Assay [5] addresses Torsin-1A-interacting protein 2 (Homo sapiens) (UniProt Q8NFQ8). As to the kind of experiment: small molecules binding lysate-expressed LULL1 – cell lysate, human LULL1 lysate, 635/667 nm fluorescence, primary screen (AID 1092).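 Note: probe is lysate of COS7 cells overexpressing human LULL1; score merges per-feature 667 nm fluorescence with signal-to-noise.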 The note with it: small-molecule microarray, hLULL1 lysate binding, 635 nm fluorescence; higher = more signal.
Assay [6] in a line: optical density change of DRC41 E. coli – strain DRC41, OD650, 24 h, E. coli filamentation project, primary screen (AID 1093).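 Note: MC1000 strain lacking acrAB efflux and sulA so SOS filamentation is blocked; test concentration not given here.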 The note with it: E. coli DRC41 growth, higher = more signal, called active from +8 up or from −8 down.
The nature of assay [7]: probe aLefty2 binding to arrayed compounds – biochemical, biotinylated probe, 635/667 nm fluorescence, primary screen (AID 1094).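 Note: score merges spot fluorescence near 667 nm with spot signal-to-noise ratio.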 The note with it: small-molecule microarray, higher = more signal.
Assay [8] concerns Noggin (protein binding on small-molecule microarray). As to the kind of experiment: small molecules binding Noggin protein – biochemical, 635/667 nm fluorescence, primary screen (AID 1095).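 Note: score merges 667 nm feature fluorescence with signal to noise over triplicate slides.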 The note with it: 635 nm fluorescence, higher = more signal.
Assay [9] addresses Neurogenic locus notch homolog protein 3 (Homo sapiens) (UniProt Q9UM47). The experiment in a line: small molecules binding NOTCH3 protein – biochemical, 635/667 nm fluorescence, primary screen (AID 1096). The note with it: small-molecule microarray, 635 nm fluorescence, higher = more signal.
Assay [10] in a line: probe aEGFR binding to arrayed compounds – biochemical, biotinylated probe, 635/667 nm fluorescence, primary screen (AID 1097).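 Note: probe is a biotinylated anti-EGFR antibody binding compounds printed on slides; score combines fluorescence near 667 nm and signal to noise of each spot.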 The note with it: small-molecule microarray, higher = more signal.
Assay [11] deals with Plasmodium falciparum Sir2 (PF13_0152, Sir2A). The experiment in a line: Plasmodium falciparum Sir2A binding compounds – biochemical, small-molecule microarray, 635 nm fluorescence, primary screen (AID 1098).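 Note: score merges spot fluorescence intensity with its signal-to-noise ratio.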 Conditions: fluorescence 635 nm, higher = more signal.
Assay [12] can be described thus: probe aDKK1 binding to arrayed compounds – biochemical, biotinylated probe, 635/667 nm fluorescence, primary screen (AID 1099).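 Note: score merges 667nm spot fluorescence with signal to noise across triplicate slides; reference of the scale not given here.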 The note with it: small-molecule microarray, higher = more signal.
A short description of assay [13]: probe aCHRDL2 binding to arrayed compounds – biochemical, biotinylated probe, 635/667 nm fluorescence, primary screen (AID 1100). The note with it: small-molecule microarray, higher = more signal.
A short description of assay [14]: change in splice reporter luminescence, either direction, cell-based, HEK293, spliceosome inhibition project, primary screen (AID 1101).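 Note: HEK293 cells carrying a splicing-competent luciferase reporter gene; test concentration not given here.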 The note with it: HEK293 splicing luciferase reporter, 24 h, higher = more signal, called active from +8 up or from −8 down.
Assay [15] concerns the target Fibroblast growth factor 10 (Homo sapiens) (UniProt O15520). The experiment in a line: compounds binding fibroblast growth factor 10 – biochemical, small-molecule microarray, 635 nm fluorescence, primary screen (AID 1102). The note with it: FGF10 binding, fluorescence 635 nm, higher = more signal.
Assay [16] relates to glycogen synthase kinase-3 (GSK3A per assay name; protocol says GSK3B). The experiment in a line: compounds binding glycogen synthase kinase-3 – biochemical, small-molecule microarray, 635 nm fluorescence, GSK3A, primary screen (AID 1103). Note: the record names both GSK3A and GSK3B. The note with it: fluorescence 635 nm, higher = more signal.
Assay [17] addresses Epidermal growth factor receptor (Homo sapiens) (UniProt P00533). The experiment in a line: compounds binding epidermal growth factor receptor – biochemical, small-molecule microarray, 635 nm fluorescence, primary screen (AID 1104).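 Note: score merges 667 nm emission intensity with spot signal to noise over triplicate slides.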 The note with it: EGFR binding, higher = more signal.
For assay [18], the target named is Follistatin-related protein 3 (Homo sapiens) (UniProt O95633). As to the kind of experiment: compounds binding follistatin-related protein 3 – biochemical, small-molecule microarray, 635 nm fluorescence, primary screen (AID 1105).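 Note: score merges emission near 667 nm and signal to noise per printed spot across three slides.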 Conditions: FSTL3 binding, higher = more signal.
Sequence of Follistatin-related protein 3 (Homo sapiens) (O95633 whole entry, looked up): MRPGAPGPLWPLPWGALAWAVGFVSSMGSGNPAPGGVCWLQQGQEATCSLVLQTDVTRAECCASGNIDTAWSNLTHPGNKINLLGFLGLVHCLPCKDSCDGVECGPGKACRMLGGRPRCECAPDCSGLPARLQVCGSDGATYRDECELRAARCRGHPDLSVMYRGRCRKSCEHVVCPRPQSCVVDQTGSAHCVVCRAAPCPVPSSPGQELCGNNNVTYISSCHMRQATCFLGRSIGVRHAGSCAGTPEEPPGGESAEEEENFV
Assay [19] deals with Dickkopf-related protein 1 (Homo sapiens) (UniProt O94907). The experiment in a line: small molecules binding DKK1 protein – biochemical, small-molecule microarray, 635 nm fluorescence scan, primary screen (AID 1106).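 Note: score merges emission near 667 nm with signal to noise over three replicate slides.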 The note with it: higher = more signal.
Sequence of Dickkopf-related protein 1 (Homo sapiens) (O94907 whole entry, looked up): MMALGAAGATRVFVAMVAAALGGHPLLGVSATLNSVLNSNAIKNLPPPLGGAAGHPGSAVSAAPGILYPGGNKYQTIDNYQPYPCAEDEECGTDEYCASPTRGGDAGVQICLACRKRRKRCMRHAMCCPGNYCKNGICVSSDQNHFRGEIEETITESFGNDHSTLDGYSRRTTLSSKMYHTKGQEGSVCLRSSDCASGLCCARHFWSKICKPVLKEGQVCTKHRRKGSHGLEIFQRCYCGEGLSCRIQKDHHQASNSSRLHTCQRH
For assay [20], the system named is Inhibin beta A chain (activin A). The experiment in a line: small molecules binding activin A – biochemical, small-molecule microarray, 635 nm fluorescence scan, primary screen (AID 1107).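 Note: mouse activin A protein probed at 4.33 µg/mL on printed slides; score merges bound-protein fluorescence near 667 nm with spot signal-to-noise.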 The note with it: INHBA, higher = more signal.

Sequence of Neurogenic locus notch homolog protein 3 (Homo sapiens) (Q9UM47 whole entry, looked up): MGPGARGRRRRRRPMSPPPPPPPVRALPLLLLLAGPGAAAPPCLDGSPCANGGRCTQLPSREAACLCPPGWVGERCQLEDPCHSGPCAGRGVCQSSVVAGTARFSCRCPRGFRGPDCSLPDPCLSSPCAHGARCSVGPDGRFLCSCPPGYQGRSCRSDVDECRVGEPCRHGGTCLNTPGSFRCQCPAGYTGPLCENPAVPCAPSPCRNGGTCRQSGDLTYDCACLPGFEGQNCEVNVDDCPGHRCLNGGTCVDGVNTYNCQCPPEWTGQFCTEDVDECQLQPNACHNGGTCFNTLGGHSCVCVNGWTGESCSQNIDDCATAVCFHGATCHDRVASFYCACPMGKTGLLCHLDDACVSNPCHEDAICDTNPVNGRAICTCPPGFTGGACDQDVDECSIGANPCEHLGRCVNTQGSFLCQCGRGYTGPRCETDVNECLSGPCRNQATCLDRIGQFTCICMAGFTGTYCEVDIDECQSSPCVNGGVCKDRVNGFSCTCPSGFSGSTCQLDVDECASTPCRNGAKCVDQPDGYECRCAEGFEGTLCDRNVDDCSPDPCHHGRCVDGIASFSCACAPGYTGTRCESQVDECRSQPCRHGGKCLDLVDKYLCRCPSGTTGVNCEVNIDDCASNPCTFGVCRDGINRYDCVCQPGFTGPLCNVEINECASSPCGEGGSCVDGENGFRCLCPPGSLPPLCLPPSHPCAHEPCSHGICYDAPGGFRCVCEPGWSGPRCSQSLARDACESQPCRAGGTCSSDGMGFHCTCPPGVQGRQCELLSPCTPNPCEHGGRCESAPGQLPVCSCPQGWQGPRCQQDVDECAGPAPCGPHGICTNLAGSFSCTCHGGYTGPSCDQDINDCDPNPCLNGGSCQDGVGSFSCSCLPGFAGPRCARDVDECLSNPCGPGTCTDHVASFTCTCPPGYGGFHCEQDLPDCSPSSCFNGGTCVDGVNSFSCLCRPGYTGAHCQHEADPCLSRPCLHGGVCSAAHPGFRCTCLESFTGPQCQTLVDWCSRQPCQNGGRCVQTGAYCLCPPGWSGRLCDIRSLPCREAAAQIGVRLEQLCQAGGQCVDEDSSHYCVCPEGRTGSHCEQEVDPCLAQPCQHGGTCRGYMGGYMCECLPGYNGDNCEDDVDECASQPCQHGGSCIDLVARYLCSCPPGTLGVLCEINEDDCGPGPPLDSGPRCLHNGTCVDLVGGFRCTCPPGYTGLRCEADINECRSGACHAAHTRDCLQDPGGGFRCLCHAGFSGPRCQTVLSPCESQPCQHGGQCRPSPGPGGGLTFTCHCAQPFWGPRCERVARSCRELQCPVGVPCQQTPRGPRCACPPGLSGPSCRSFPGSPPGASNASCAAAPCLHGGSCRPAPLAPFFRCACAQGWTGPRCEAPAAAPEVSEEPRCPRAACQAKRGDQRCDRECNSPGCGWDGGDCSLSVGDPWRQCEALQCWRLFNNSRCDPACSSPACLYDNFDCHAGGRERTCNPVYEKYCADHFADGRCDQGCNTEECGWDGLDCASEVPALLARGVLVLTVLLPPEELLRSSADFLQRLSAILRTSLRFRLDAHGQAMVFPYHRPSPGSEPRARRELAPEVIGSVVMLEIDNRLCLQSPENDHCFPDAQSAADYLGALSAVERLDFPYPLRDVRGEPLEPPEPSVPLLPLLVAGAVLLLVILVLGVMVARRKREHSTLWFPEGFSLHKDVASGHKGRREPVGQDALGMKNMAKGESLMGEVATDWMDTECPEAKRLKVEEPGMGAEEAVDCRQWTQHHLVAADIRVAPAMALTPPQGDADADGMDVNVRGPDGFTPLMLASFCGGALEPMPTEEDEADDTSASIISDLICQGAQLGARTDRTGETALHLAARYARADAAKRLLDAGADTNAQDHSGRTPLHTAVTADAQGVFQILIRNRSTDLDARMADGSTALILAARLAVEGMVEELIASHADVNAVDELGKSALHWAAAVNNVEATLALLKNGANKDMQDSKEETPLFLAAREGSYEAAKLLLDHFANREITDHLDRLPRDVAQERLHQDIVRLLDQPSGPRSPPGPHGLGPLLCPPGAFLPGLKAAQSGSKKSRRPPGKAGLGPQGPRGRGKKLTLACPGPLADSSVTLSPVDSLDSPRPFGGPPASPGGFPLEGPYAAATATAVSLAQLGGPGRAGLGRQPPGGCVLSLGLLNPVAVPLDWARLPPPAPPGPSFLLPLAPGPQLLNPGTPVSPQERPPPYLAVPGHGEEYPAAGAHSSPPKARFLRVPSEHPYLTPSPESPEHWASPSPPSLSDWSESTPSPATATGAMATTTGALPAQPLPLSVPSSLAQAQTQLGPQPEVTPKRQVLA
Sequence of Fibroblast growth factor 10 (Homo sapiens) (O15520 whole entry, looked up): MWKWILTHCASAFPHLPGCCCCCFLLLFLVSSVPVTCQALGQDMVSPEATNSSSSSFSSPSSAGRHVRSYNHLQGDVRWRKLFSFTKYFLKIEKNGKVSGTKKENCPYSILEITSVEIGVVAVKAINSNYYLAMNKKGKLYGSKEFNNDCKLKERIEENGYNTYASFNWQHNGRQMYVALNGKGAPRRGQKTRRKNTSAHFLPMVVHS
Sequence of Epidermal growth factor receptor (Homo sapiens) (P00533 whole entry, looked up): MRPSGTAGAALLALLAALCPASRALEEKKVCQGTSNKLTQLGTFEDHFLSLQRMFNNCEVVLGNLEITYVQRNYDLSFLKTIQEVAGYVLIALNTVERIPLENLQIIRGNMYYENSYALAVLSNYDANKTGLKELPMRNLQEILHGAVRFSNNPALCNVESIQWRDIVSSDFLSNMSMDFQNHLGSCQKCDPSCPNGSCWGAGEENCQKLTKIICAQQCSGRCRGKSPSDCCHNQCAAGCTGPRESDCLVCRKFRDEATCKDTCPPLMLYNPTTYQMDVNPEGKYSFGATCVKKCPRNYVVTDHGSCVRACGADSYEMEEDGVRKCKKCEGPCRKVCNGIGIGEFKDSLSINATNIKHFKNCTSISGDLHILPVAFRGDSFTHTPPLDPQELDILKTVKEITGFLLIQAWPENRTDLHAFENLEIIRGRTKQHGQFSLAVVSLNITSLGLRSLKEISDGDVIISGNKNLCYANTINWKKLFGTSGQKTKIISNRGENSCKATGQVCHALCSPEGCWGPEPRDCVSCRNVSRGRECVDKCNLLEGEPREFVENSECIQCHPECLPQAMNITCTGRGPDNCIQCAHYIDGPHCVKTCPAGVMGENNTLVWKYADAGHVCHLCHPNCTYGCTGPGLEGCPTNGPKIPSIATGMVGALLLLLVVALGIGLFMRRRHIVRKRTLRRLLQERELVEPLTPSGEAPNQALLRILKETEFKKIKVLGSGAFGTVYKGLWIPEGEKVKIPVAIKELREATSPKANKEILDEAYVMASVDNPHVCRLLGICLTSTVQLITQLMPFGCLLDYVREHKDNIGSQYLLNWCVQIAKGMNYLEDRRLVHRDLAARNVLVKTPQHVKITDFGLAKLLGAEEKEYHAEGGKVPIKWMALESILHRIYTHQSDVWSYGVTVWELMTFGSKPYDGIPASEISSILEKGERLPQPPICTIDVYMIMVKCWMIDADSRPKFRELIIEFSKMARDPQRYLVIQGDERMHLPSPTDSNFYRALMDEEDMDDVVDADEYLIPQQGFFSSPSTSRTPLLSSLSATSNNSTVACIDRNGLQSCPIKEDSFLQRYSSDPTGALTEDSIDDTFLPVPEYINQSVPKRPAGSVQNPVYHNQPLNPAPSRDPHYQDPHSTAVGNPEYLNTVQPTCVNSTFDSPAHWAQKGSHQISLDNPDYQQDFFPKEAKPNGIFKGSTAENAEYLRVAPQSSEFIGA
Sequence of Torsin-1A-interacting protein 2 (Homo sapiens) (Q8NFQ8 whole entry, looked up): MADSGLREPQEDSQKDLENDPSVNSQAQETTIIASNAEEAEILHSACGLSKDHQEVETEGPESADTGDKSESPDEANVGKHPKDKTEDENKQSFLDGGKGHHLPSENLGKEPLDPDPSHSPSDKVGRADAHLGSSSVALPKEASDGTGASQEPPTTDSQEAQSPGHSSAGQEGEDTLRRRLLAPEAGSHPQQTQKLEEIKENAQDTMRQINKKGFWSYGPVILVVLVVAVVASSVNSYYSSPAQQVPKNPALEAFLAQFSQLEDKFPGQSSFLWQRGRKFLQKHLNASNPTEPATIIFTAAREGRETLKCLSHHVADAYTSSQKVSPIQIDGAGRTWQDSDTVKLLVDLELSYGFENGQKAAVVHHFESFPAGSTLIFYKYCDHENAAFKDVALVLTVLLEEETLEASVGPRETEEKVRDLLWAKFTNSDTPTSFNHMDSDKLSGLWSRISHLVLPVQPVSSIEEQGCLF

Take `CC(CCN1CCCc2nc(C)c(C)cc21)=NOC(C)CN1CCCCc2nc(C)c(C)cc21` (stereo not given): the composite z-score in [1] was 1.49; in assay [5], 1.22; in assay [7], 0.0012; in [8] it was 0.923; in assay [9], 1.08; in assay [10] it was 0.406. For the same compound, the composite z-score in assay [11] was 1.16; in assay [12], 0.0616; in assay [13], -0.271; in assay [15], 1.14; in assay [16], 1.28; in assay [17], 1.2. For the same compound, the composite z-score was determined as 1.42 in assay [18], 1.18 in assay [19] and 1.43 in [20]. Further, the z-score in [2] is -0.415 (inactive); in assay [3], 0.435 (inactive); in assay [4], 0.837 (inactive); in assay [6], 0.597 (inactive); in assay [14], 0.322 (inactive).

For the compound `O=C1CCCC(C2=CCCCC2=O)C1` (stereo not given), the composite z-score is 0.0732 in [1]; -0.168 in assay [5]; 0.02 in assay [7]; 0.546 in assay [8]; 0.0934 in [9]; -0.029 in assay [10]. Further, the composite z-score in assay [11] was -0.153; in assay [12] it was -0.356; in assay [13], -0.766; in assay [15], 0.466; in [16], 0.555; in assay [17], 0.612. The composite z-score in assay [18] stood at 0.668; in assay [19] it was 0.923; in [20] it was 1.5. For the same compound, the z-score in assay [2] is 0.222 (inactive); in [3] it was 0.65 (inactive); in [4], 0.6 (inactive); in assay [6], 0.455 (inactive); in assay [14], 0.378 (inactive).

For the compound `CCOC(=O)[C@H](CC(C)C)NC(=O)CCC1CC(OC(=O)NCc2cccc3ccccc23)CC2(CCCC(COC(=O)NCc3ccncc3)O2)O1` (stereo not given in full), the composite z-score is 1.56 in [1]; 1.58 in assay [5]; -0.166 in assay [7]; 0.433 in assay [8]; 0.789 in [9]; 0.157 in assay [10]. The composite z-score in assay [11] was 0.741; in [12], -0.131; in [13], -0.377; in assay [15], 1.2; in [16], 1.06; in assay [17], 0.363. Further, the composite z-score in assay [18] was 0.887; in assay [19], 0.559; in [20], -0.177. The z-score was 0.649 (inactive) in assay [2]; 0.462 (inactive) in [3]; 0.678 (inactive) in assay [4]; 0.409 (inactive) in assay [6]; -0.00923 (inactive) in assay [14].

Consider `CCN1C(=O)[C@H]2[C@H]3[C@H](O)[C@H](O)CC(=NNC(=O)OCc4ccc(OC)cc4)[C@@H]3CC[C@H]2C1=O`, for which the composite z-score is -0.235 in [1]; 0.0228 in assay [5]; 0.241 in assay [7]; 0.51 in [8]; -0.428 in assay [9]; -0.113 in assay [10]. Also, the composite z-score in [11] was -0.492; in [12], 1.08; in [13] it was 0.765; in assay [15], -0.0766; in assay [16] it was 0.269; in assay [17], -0.0752. The composite z-score in assay [18] was 0.0539; in assay [19], -0.808; in [20], 0.242. In addition, the z-score in [2] was -1.31 (inactive); in [3], -1.45 (inactive); in assay [4] it was -0.287 (inactive); in assay [6], 0.214 (inactive); in assay [14], 0.564 (inactive).

For `CCc1cc2c(nc1CC)CCN(CCC(C)=NO[C@H](C)c1cn([C@H](CO)Cc3ccccc3)nn1)C2`, the composite z-score in assay [1] is 1.05; in assay [5] it was 0.461; in assay [7], 0.0336; in [8], 0.336; in [9], -0.171; in assay [10], -0.142. Also, the composite z-score was 0.536 in [11]; -0.144 in assay [12]; -0.0059 in assay [13]; 0.0168 in assay [15]; 0.0291 in [16]; 0.1 in assay [17]. Besides, the composite z-score was 0.11 in assay [18], 0.274 in assay [19] and 1.3 in [20]. The z-score was -0.563 (inactive) in [2]; -0.484 (inactive) in assay [3]; -0.112 (inactive) in assay [4]; -0.0004 (inactive) in assay [6]; -0.0554 (inactive) in [14].
